According to the supplement of paper PMC10646978:
± gives the standard deviation.

Columns and labels:
Settings in all cases: modulator concentration 10 µM
[1] = system: RAW-Dual (murine macrophage reporter line); experiment: NF-kB reporter (SEAP) activity fold change vs agonist alone; higher = enhanced NF-kB activity
How it was run: (§1)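 RAW-Dual murine macrophage reporter cells were plated at 50 000 per well in 384-well plates, pin-transferred compound to 10 μM final, and pre-incubated for 1 hour at 37 °C before a PRR agonist was added and the cells incubated overnight. NF-κB activity was read from supernatant SEAP with QUANTI-Blue at 620 nm absorbance, and IRF activity from Lucia luciferase with QUANTI-Luc by luminescence. Each signal was expressed as fold change by dividing by the mean agonist-only control on the same plate. Two replicate plates were averaged, with errors obtained by propagation.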

[2] = system: RAW-Dual (murine macrophage reporter line); experiment: IRF reporter (Lucia luciferase) activity fold change vs agonist alone; higher = enhanced IRF activity
How it was run: as §1

[3] = system: RAW-Dual (murine macrophage reporter line); experiment: viability score (confluency relative to resting cells, overnight) (fraction); higher = more viable, active = viable (0.7 or more)
How it was run: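 RAW-Dual macrophages in 384-well plates were incubated overnight with compound, final concentration 10 μM. Confluency images from IncuCyte were processed in IncuCyte software into two masks covering all imaged wells. The viability score is each well's confluency relative to resting cells, and a compound met the cutoff when both masks exceeded 70% of resting cells.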

[4] = agonist: CpG ODN 1826 0.5 ug/mL

SMILES	NF-kB reporter [1, 4]	NF-kB reporter ([1]; agonist: LPS 0.1 ug/mL)	NF-kB reporter ([1]; agonist: MPLA […])	IRF reporter ([2]; agonist: 3'3'-cGAMP 10 ug/mL)	IRF reporter ([2]; agonist: LPS 0.1 ug/mL)	IRF reporter ([2]; agonist: MPLA […])	viability score [3]
COc1ccc(CNC2CCCc3ccccc32)c(OC)c1C (configuration not stated)	0.166 ± 0.016	0.504 ± 0.058	1.09 ± 0.1	1.24 ± 0.04	1.21 ± 0.14	1.42 ± 0.29	0.192 (inactive)
O=C(Nc1ccncc1)c1ccc(OCC2CCOCC2)nc1	1.15 ± 0.063	1.39 ± 0.12	1.28 ± 0.082	1.22 ± 0.083	1.28 ± 0.11	1.24 ± 0.34	0.996 (active)
O=Cc1ccc(OC(=O)c2cccc(C(=O)Oc3ccc(C=O)cc3)c2)cc1	0.813 ± 0.064	0.851 ± 0.052	1.02 ± 0.092	0.975 ± 0.064	1.52 ± 0.088	1.69 ± 0.14	0.989 (active)
Cc1ccc(Nc2nccc(N(C)c3ccc4c(C)n(C)nc4c3)n2)cc1S(N)(=O)=O	0.71 ± 0.11	1.84 ± 0.36	2.52 ± 0.16	0.146 ± 0.014	0.835 ± 0.15	1.18 ± 0.14	0.78 (active)
c1ccc(CSc2nnc(-c3ccncc3)[nH]2)cc1	1.08 ± 0.085	0.945 ± 0.097	1.04 ± 0.028	0.582 ± 0.033	0.888 ± 0.043	0.872 ± 0.09	0.996 (active)
O=C(O)CCCCC1SCC2NC(=O)NC21 (configuration not stated)	0.935 ± 0.067	1.13 ± 0.078	0.96 ± 0.078	0.953 ± 0.072	1.18 ± 0.075	1.12 ± 0.25	0.997 (active)
Cl.Cl.O=C1c2c(O)ccc(O)c2C(=O)c2c(NCCNCCO)ccc(NCCNCCO)c21	0.0718 ± 0.0057	0.065 ± 0.0036	0.125 ± 0.011	0.0431 ± 0.0042	0.0592 ± 0.012	0.0943 ± 0.0079	0.388 (inactive)
CC1(C)Cc2c(sc3nc(SCC(N)=O)n(CCc4ccccc4)c(=O)c23)CO1	0.815 ± 0.07	0.814 ± 0.054	0.927 ± 0.1	1.02 ± 0.054	1.24 ± 0.084	1.3 ± 0.11	1.01 (active)
NS(=O)(=O)c1cc(Cl)c(Cl)c(S(N)(=O)=O)c1 [Prestw-809]	1.15 ± 0.13	1.02 ± 0.083	0.953 ± 0.046	0.916 ± 0.067	0.92 ± 0.093	0.911 ± 0.16	1 (active)
Cc1cc(OCc2nc(-c3ccc(Cl)cc3Cl)no2)ccc1Br	1.03 ± 0.17	0.988 ± 0.12	1.63 ± 0.8	0.984 ± 0.039	1.15 ± 0.13	1.15 ± 0.21	1.01 (active)
OCC(S)CS (configuration not stated)	0.949 ± 0.072	0.909 ± 0.059	0.988 ± 0.023	0.336 ± 0.034	0.84 ± 0.07	0.912 ± 0.081	0.994 (active)
CCOc1ccc(C=C2SC(=S)N(C)C2=O)cc1	0.96 ± 0.075	1.01 ± 0.072	0.905 ± 0.073	0.962 ± 0.049	1.39 ± 0.15	1.3 ± 0.23	1.01 (active)
COc1cc(OC)c(NC(=O)C2CCCN(c3ccc(-c4ccc(C)c(C)c4)nn3)C2)cc1Cl (configuration not stated)	1.04 ± 0.09	1.04 ± 0.081	0.93 ± 0.04	0.964 ± 0.052	1.09 ± 0.066	1 ± 0.15	1.01 (active)
O=C(NCC(F)(F)F)c1ccc(OCC2CCOCC2)nc1	0.911 ± 0.044	0.87 ± 0.093	1.09 ± 0.064	0.937 ± 0.044	1.3 ± 0.24	1.51 ± 0.46	0.993 (active)
CC(=O)O.NCc1ccc(S(N)(=O)=O)cc1	1 ± 0.1	1.01 ± 0.052	0.992 ± 0.058	0.914 ± 0.065	0.96 ± 0.12	1.02 ± 0.092	1.01 (active)
CC(=O)N1CCC(C(=O)N2CCOCC2CN(C)C)CC1.O=CO (configuration not stated)	0.979 ± 0.11	1.08 ± 0.17	0.924 ± 0.064	0.992 ± 0.08	1.13 ± 0.089	1.06 ± 0.082	0.992 (active)
O=c1c(-c2ccc(O)cc2)coc2cc(O)cc(O)c12	1.54 ± 0.4	1.01 ± 0.26	1.2 ± 0.079	0.625 ± 0.02	0.76 ± 0.29	0.842 ± 0.1	0.945 (active)
O=S(=O)(Cc1ccccc1)Nc1ccccn1	0.951 ± 0.054	1.03 ± 0.084	0.893 ± 0.067	0.961 ± 0.032	1.49 ± 0.13	1.27 ± 0.15	1 (active)

SMILES	NF-kB reporter [1, 4]	NF-kB reporter ([1]; agonist: LPS 0.1 ug/mL)	NF-kB reporter ([1]; agonist: MPLA […])	IRF reporter ([2]; agonist: 3'3'-cGAMP 10 ug/mL)	IRF reporter ([2]; agonist: LPS 0.1 ug/mL)	IRF reporter ([2]; agonist: MPLA […])	viability score [3]
CC(Cc1ccccc1)NC(=O)C1COc2ccccc2O1 (configuration not stated)	0.662 ± 0.13	1.12 ± 0.09	1.13 ± 0.14	0.979 ± 0.048	0.965 ± 0.13	1.15 ± 0.12	0.919 (active)
COc1ccc2c(c1)c(CC(=O)OCC(=O)O)c(C)n2C(=O)c1ccc(Cl)cc1	0.844 ± 0.16	1.06 ± 0.33	0.835 ± 0.053	0.938 ± 0.029	1.15 ± 0.25	1.07 ± 0.11	0.985 (active)
Cc1cc(C)c(NC(=O)COc2ccc(C)cc2C(C)(C)C)c(C)c1	0.975 ± 0.13	0.975 ± 0.06	0.962 ± 0.11	0.953 ± 0.029	1.14 ± 0.19	1.01 ± 0.23	1.01 (active)
CC(=O)Nc1ccc2nc(NC(=O)c3ccco3)sc2c1	1.05 ± 0.083	1.03 ± 0.09	0.95 ± 0.072	0.827 ± 0.046	1.03 ± 0.069	0.744 ± 0.084	1 (active)
COc1ccc(Cl)cc1NS(=O)(=O)c1c(C)cc(C)cc1C	0.993 ± 0.14	0.937 ± 0.062	1.46 ± 0.12	1.24 ± 0.11	1.16 ± 0.11	1.04 ± 0.12	0.982 (active)
Cc1cnc2c(c1NCCCO)c(=O)n(C)c(=O)n2C	1.1 ± 0.1	1.01 ± 0.088	1.02 ± 0.027	0.881 ± 0.04	0.947 ± 0.11	0.887 ± 0.21	0.995 (active)
CCOCCn1c(C2CCN(CCc3ccc(C(C)(C)C(=O)O)cc3)CC2)nc2ccccc21	1.29 ± 0.34	0.976 ± 0.065	1 ± 0.098	0.925 ± 0.034	1.08 ± 0.13	1.04 ± 0.13	0.521 (inactive)
Nc1ccc(C=Cc2ccccc2)cc1	0.964 ± 0.097	0.776 ± 0.038	0.976 ± 0.034	0.174 ± 0.012	0.857 ± 0.089	0.719 ± 0.056	0.973 (active)
COc1c(C)c2c(c(O)c1C/C=C(\C)CCC(=O)OCCN1CCOCC1)C(=O)OC2	0.66 ± 0.12	0.222 ± 0.02	0.517 ± 0.047	0.608 ± 0.049	1.28 ± 0.13	1.24 ± 0.13	0.813 (active)
O=C(c1ccc(Cl)cc1)c1ccc(N2CCOCC2)c([N+](=O)[O-])c1	0.696 ± 0.061	1.04 ± 0.08	0.735 ± 0.044	1.11 ± 0.027	1.62 ± 0.24	1.41 ± 0.24	1 (active)
Cc1ccc(S(=O)(=O)NC(=O)NN2CC3CCCC3C2)cc1 (configuration not stated)	1.22 ± 0.17	1.17 ± 0.48	0.973 ± 0.061	0.901 ± 0.082	1.23 ± 0.46	1.14 ± 0.088	0.987 (active)
CC(=O)N1CC(C(=O)Nc2cccc(Br)c2)C1	1.11 ± 0.063	1.05 ± 0.08	0.963 ± 0.031	0.932 ± 0.034	1.05 ± 0.062	0.971 ± 0.11	0.998 (active)
O=C(Nc1ncc(S(=O)(=O)c2ccc([N+](=O)[O-])cc2)s1)c1cccs1	1.06 ± 0.11	1.09 ± 0.06	0.914 ± 0.06	0.987 ± 0.03	1.49 ± 0.27	1.18 ± 0.21	1.01 (active)
CC[C@H](C)C(=O)O[C@H]1C[C@@H](C)C=C2C=C[C@H](C)[C@H](CC[C@@H]3C[C@@H](O)CC(=O)O3)[C@H]21	2.37 ± 0.12	1.5 ± 0.12	1.77 ± 0.078	0.639 ± 0.058	0.795 ± 0.055	0.776 ± 0.17	0.238 (inactive)
Cc1ccc(C=C2Oc3c(ccc(O)c3CN3CCN(CCO)CC3)C2=O)cc1	1.12 ± 0.086	1.01 ± 0.13	1.19 ± 0.11	1.02 ± 0.038	1.39 ± 0.21	1.55 ± 0.3	1.02 (active)
CCOC(=O)C1=C(C)NC(=O)N(C(C)=O)C1c1ccc(Br)cc1 (configuration not stated)	0.554 ± 0.032	0.898 ± 0.1	0.868 ± 0.052	1.28 ± 0.044	1.66 ± 0.14	1.34 ± 0.2	0.621 (inactive)
CCN(CC)c1ccc(C=NNC(=O)c2ccncc2)c(O)c1	2.56 ± 0.2	1.66 ± 0.13	5.41 ± 0.24	0.888 ± 0.12	1.29 ± 0.084	1.35 ± 0.14	0.695 (inactive)
Cc1ccc(C(=O)NC(=S)Nc2nc(-c3cccc([N+](=O)[O-])c3)cs2)cc1C	1.02 ± 0.12	0.98 ± 0.16	0.977 ± 0.036	0.931 ± 0.17	1.08 ± 0.094	1.12 ± 0.13	1 (active)
